BaF3 parental – parental Ba/F3 cell viability inhibition, counter-screen for JAK2V617F inhibitor project, murine pro-B, CellTiter-Glo luminescence. inhibition, % at 5.6 µM. hit rate 1.1% among 220,000. CellTiter-Glo ATP luminescence;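 active means inhibition above a per-campaign cutoff, the mean inhibition of all tested compounds plus 3 SD, cut at about 27% in these data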;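 further: 0% = DMSO wells and 100% = JAK Inhibitor I control wells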
APP transl inh – inhibitors of APP translation via 5'UTR reporter, primary screen, APP 5'UTR luciferase, SH-SY5Y cells | hit rate 0.82% among 190,000 | inhibition, % at 2 µM | SH-SY5Y APP 5'UTR-luciferase reporter, luminescence;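 active means inhibition above a set limit, derived from the sample mean plus 3 SD, cut at about 45% in these data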
Ba/F3 V617F tox – reduced viability of JAK2V617F-dependent Ba/F3 cells, primary screen, JAK2V617F inhibitor project, cell-based, Ba/F3 EpoR-JAK2V617F, luminescence; ATP luminescence; inhibition, % at 5.6 µM; hit rate 1.1% among 220,000; AID 1446, 2008;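 active means inhibition above the campaign mean plus 3 SD over all tested compounds, cut at about 24% in these data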;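 further: cytokine-independent growth of Ba/F3 cells driven by EpoR plus mutant JAK2; 0% = DMSO-treated cells and 100% = JAK inhibitor I control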
aSyn 5UTR inh – MLPCN primary screen, SNCA 5' untranslated region; inhibition, % (tested at 7.5 µM); hit rate 0.82% among 300,000; alpha-synuclein 5'UTR reporter, inhibitor activity; in the data active means inhibition above about 60%;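 further: H4 neuroglioblastoma cells stably carrying SNCA 5'UTR luciferase fusion; 0% = DMSO wells and 100% = positive control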
KLF5 inhibitor – KLF5 expression inhibitors, primary screen, DLD-1 cells, luminescence; DLD-1 KLF5 promoter-luciferase reporter; inhibition, % at 5 µM; hit rate 0.23% among 290,000; AID 1700, 2009;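 active means inhibition above a per-plate limit of that plate's mean compound inhibition plus 3 SD, cut at about 60% in these data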;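 further: 0% = DMSO wells and 100% = LY294002 at 200 µM; higher means less KLF5 promoter-driven luciferase light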
IEC-6 tox – cytotoxicity in IEC-6 intestinal epithelial cells, primary screen, cytotoxicity control for KLF5 inhibitor project, cell-based, luminescence; IEC-6 cytotoxicity, luminescence viability; hit rate 0.78% among 290,000; inhibition, % at 5 µM; AID 1825, 2009; in the data active means inhibition above about 22%;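 further: 0% = plate median of test compound wells and 100% = cytotoxic reference compound wells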
Active calls of the source: *; . = not tested or not shown. The list is not random: actives were taken first. Their share in the collection is about 2.2%.

SMILES | BaF3 parental | APP transl inh | Ba/F3 V617F tox | aSyn 5UTR inh | KLF5 inhibitor | IEC-6 tox
N#CCCN1CCN(C(=S)c2ccc(-c3ccc(Cl)cc3)o2)CC1 | 93* | 5 | -2 | -88 | -35 | -5
CCOC(=O)c1cnc(-n2nc(C)cc2C)nc1NNc1nc(-c2ccccc2)cc(-c2ccccc2)n1 | 4 | 23 | 0 | 82* | 2 | -5
Cc1ccc(NC(=S)NNC(=S)Nc2ccc(C)cc2C)cc1 | 30* | 92* | 82* | 113* | -22 | 6
COc1cc(C(=O)N2CCN(c3ccc(C)cc3C)CC2)cc(OC)c1OC | 44* | 76* | 37* | 28 | 29 | 42*
O=C1C2C3C=CC(C3)C2C(=O)N1Cc1ccc(CN2C(=O)C3C4C=CC(C4)C3C2=O)cc1 (configuration not stated) | 1 | 6 | -2 | 20 | 1 | 0
O=C(NNc1nc(-c2ccccc2)cs1)c1ccc(F)cc1 | 11 | -9 | 1 | 76* | 25 | -5
Fc1ccc(C2CC(c3ccccc3)Nc3ncnn32)cc1 (configuration not stated) | 2 | 22 | -4 | 33 | -41 | -7
O=c1c2ccccc2oc2cc(C#CC3(O)CCCCC3)ccc12 | . | . | . | 77* | . | .
O=C(CCCN1C(=O)/C(=C/c2ccccc2Cl)SC1=S)NNC(=O)c1ccccc1 | 3 | 28 | -3 | 62* | -2 | -11
O=C(CSc1nc2cccnc2n1Cc1ccccc1)N1CCCC1 | 1 | -4 | 4 | 13 | -3 | 7
Cc1csc(=Nc2cccnc2)n1CC1CCCCC1 | 16 | 16 | 10 | 11 | -14 | -7
CCOc1ccc2nc(N/C(N)=N/C(=S)Nc3ccc(C)c(C)c3)nc(C)c2c1 | 8 | 5 | -1 | 15 | -4 | -3
c1ccc(-n2nnnc2Cc2nnnn2-c2ccccc2)cc1 | 3 | 4 | 5 | 10 | -10 | 8
O=C(Nc1ccc(OC(F)F)cc1)c1ncc(Cl)c(Cl)c1Cl | 0 | 2 | -2 | -54 | 23 | 10
O=C(Nc1nc2ccc(S(=O)(=O)N3CCCCC3)cc2s1)C1CCCO1 (configuration not stated) | 6 | -2 | -2 | 21 | -24 | -1
COc1cccc(C(=O)CSc2nnc(-c3cc(OC)cc(OC)c3)o2)c1 | -1 | -13 | -3 | 39 | -21 | 0
COc1ccc(/C=C/c2cc(C(=O)O)c3ccccc3n2)cc1 | 3 | . | -1 | 81* | 3 | -4
Cc1csc(=Nc2cccnc2)n1Cc1ccco1 | 0 | 17 | 0 | -12 | 3 | 8
C=CC[n+]1c(/C=C2\C=Cc3cc(C)ccc3N2CC)ccc2ccccc21 | 80* | 20 | 100* | 67* | 7 | 41*
COc1cc(/C=C2\SC(=S)N(Nc3ccccc3)C2=O)ccc1O | 4 | -34 | -2 | -145 | -68 | 12
N=c1c2c(-c3ccccc3)c(-c3ccccc3)n(Cc3ccccc3)c2ncn1CCCn1ccnc1 | 4 | 83* | 2 | 33 | 38 | 8
CC(C)Nc1ccc(Nc2ccnc3cc4ccccc4cc23)cc1 | 11 | . | 18 | 99* | -16 | 12
Cc1ccccc1C(=O)Nc1cccc(N)c1 | 4 | 56* | 0 | -28 | -32 | 4
CC[n+]1ccc(/C=C2\Sc3ccccc3N2CCCS(=O)(=O)[O-])c2ccccc21 | 2 | -11 | 1 | -2 | -21 | -1
Cc1cccn2c(=O)c3cc(C(=O)NCC4CCCO4)c(=N)n(Cc4cccnc4)c3nc12 (configuration not stated) | 13 | -38 | 4 | . | -4 | 4
SMILES | BaF3 parental | APP transl inh | Ba/F3 V617F tox | aSyn 5UTR inh | KLF5 inhibitor | IEC-6 tox
COc1ccccc1CNC(=O)c1cn(C)c(=O)c2cc(OC)c(OC)cc12 | 5 | 11 | 0 | -7 | -34 | -2
C#CCOCCOCCOCCNc1nc(N2CCN(C(=O)[C@H]([C@@H](C)O)n3cc(CCCCN)nn3)CC2)nc(N2CCN(C(=O)[C@H](Cc3ccc(O)cc3)n3cc(CCO)nn3)CC2)n1 | 63* | 9 | -4 | -19 | -2 | 0
COCCOC(=O)c1c(C)oc2ccc(OC(=O)c3cccs3)cc12 | 1 | 0 | -3 | -17 | -11 | 0
CCc1ccc2c(c1)C1(NN=C(c3cccc4ccccc34)S1)C(=O)N2 (configuration not stated) | 4 | 11 | -3 | 76* | -16 | 1
Cc1ccccc1SCC(=O)N1CCN(c2ccc(C(F)(F)F)cn2)CC1 | 10 | -14 | -2 | 26 | -12 | -1
CCOCCCNC(=O)c1ccc2c(c1)N=C(CC)c1cc(Br)ccc1S2 | 95* | 94* | 92* | 88* | 74* | 93*
CC[N+](C)(CC)CC(=O)OCC1C(C)C=C(C)CC1C (configuration not stated) | 34* | . | 27* | -10 | 2 | 2
Cc1ccc(C[n+]2cccc(-c3ccccc3)c2)c(C)c1 | 69* | -4 | 77* | -9 | -25 | 13
CCc1nnc(N/N=C/c2c(F)cccc2Cl)n1N | . | . | . | -1 | -17 | 1
Cc1ccc(CNc2nc3ccccc3s2)s1 | 5 | -182 | 2 | 78* | -25 | 3
CC(C)CN(C(=O)COC(=O)c1nc(Cl)ccc1Cl)c1c(N)n(Cc2ccccc2)c(=O)[nH]c1=O | . | . | . | 6 | -19 | 5
CCOC(=O)N1CCN(c2c(NCc3ccc(Cl)cc3)c(=O)c2=O)CC1 | 69* | 36 | 35* | 15 | 40 | 19
COc1ccc(C(C(=O)NC(C)(C)C)N(C(=O)CNC(=O)c2cccs2)c2ccc(C(C)C)cc2)cc1OC (configuration not stated) | 3 | 4 | 8 | -34 | 14 | 1
COC(=O)c1nn(-c2ccc(-c3ccccc3)cc2)cc1O | 7 | -156 | 1 | 67* | -47 | 3
CCOC(=O)c1cccc(N2C(N)=NC(N)=NC2(C)C)c1 | 96* | 6 | 73* | -4 | 9 | -1
CCn1ncc(Br)c1C(=O)Nc1ccc(F)c([N+](=O)[O-])c1 | 3 | 3 | -2 | 14 | -16 | 25*
C=CCn1c(O)c(N=NC(=S)Nc2ccc(OC)cc2)c2ccccc21 | 4 | 25 | 1 | 84* | -42 | 8
OCCNc1ncnc2c1cnn2Cc1ccccc1 | . | . | . | -3 | -27 | -2
O=[N+]([O-])c1ccc(/C=N/n2cnc3ccccc32)s1 | 1 | 6 | 0 | 68* | -9 | 4
Cc1cc(/C=N/NC(N)=S)c(C)n1-c1ccc(Br)cc1 | 14 | -22 | 10 | 6 | 5 | 6
O=C(NC1=C(Nc2ccc(Cl)cc2)C(=O)c2ccccc2C1=O)c1ccccc1 | 4 | -7 | -2 | -31 | 14 | 8
O=C(Nc1cc(C(F)(F)F)ccc1N1CCOCC1)c1cncc(Br)c1 | 0 | 24 | -4 | 0 | 9 | 2
COC(=O)c1c(C(=O)OC)c(-c2ccc(C)cc2)n2c1CS(=O)(=O)C2 | 8 | 3 | -2 | 2 | -19 | -1
